Consider 57 compounds from ChEMBL document CHEMBL3988442, “University of Dundee, Small-Polar-MMV Screening Library” (2021).

The whole screen tested about 48,000 compounds, of which about 13,000 (27%) showed an effect of 50% or more. This is one part of the list.

The assay relates to Wolbachia pipientis. As to the kind of experiment: Anti-Wolbachia Cell-Based Screen. It counts as functional. Also on record: scale not given: in the data most compounds retested in dose-response had high values. The conditions noted are these: 5 µM.
As for `CC(C)CC(N)C1=N/C(=C2\N=CN=N2)NO1` (configuration not stated), the “Percent Effect” value is given as -1.816%. With `COC(=O)c1ccc(N2CCN(C(=O)CCCc3cn[nH]c3)CC2)cc1`, the “Percent Effect” value is -14.7%. Then `Cl.O=C(Nc1ccccn1)c1cncc(C2CCNCC2)n1`, with 82.75%; and `CC(C)c1cc(C(=O)NCCN2CCCS2(=O)=O)n[nH]1`, with -2.781%; and `Cc1cc(C)n(CC2CCCN2CC(=O)N(C)Cc2cnn(C)c2)n1` (configuration not stated), with 3.257%. For `c1cnc(NCc2noc3c2CN(c2cnccn2)CC3)nc1`, the “Percent Effect” value came to 99.25%. With `O=C(CN1CCCC(c2ncc[nH]2)C1)NCCCN1CCCCCC1=O` (configuration not stated), the “Percent Effect” value was 11.49%. The same measure for `CC(C)c1cnc(CNc2c(F)cccc2-n2cccn2)o1`: 11.31%. Turning to `CC(C)(C)C(=O)N1CCC(n2cc(C3(O)CCCC3)nn2)CC1`, the “Percent Effect” value is on record as -19.86%. On to `O=C(c1ccc2c(c1)CCC2)N1CC[C@H](O)[C@]2(CCCO2)C1`, for which the “Percent Effect” value amounted to 143.9%.

Consider `Cc1ccccc1C(=O)N1C[C@@H]2COC[C@]2(COCc2cccnc2)C1.O=C(O)C(F)(F)F`, for which the “Percent Effect” value was -1.339%. Then `COc1cc(C)cc(C(C(=O)O)N(C)Cc2ccncc2C)c1OC` (configuration not stated), with 4.518%. With `CN(Cc1cc(C(C)(C)C)n[nH]1)C(=O)c1ccccc1C1CCNC1` (configuration not stated), the “Percent Effect” value is listed as 27.35%.

Regarding `CCOCC(=O)N1CCC(c2nccn2Cc2cscn2)CC1`, the “Percent Effect” value is on record as -5.535%. `Cc1cccc2c(CCNC(=O)NCC[S+](C)[O-])c[nH]c12` (configuration not stated): the “Percent Effect” value is -10.94%. Turning to `CC(C)c1nn(C)c(N(C)C)c1CNC1CCN(CC2CC2)CC1`, the “Percent Effect” value was found to be -26.39%.

Turning to `CN(C)c1ncc(CNC(=O)Nc2ccccc2C(F)(F)F)n1C`, the “Percent Effect” value is reported as 9.124%. In the case of `CSC(CNS(C)(=O)=O)c1cccc(Cl)c1` (configuration not stated), the “Percent Effect” value came out at 9.109%. Turning to `O=C(CCc1ccccn1)NCC(O)c1ccc(Cl)cc1Cl` (configuration not stated), the “Percent Effect” value is given as -3.695%.

Consider `CCCN(CC)c1ccc(C(=O)N2CCCC2c2cnn(C)c2)cn1` (configuration not stated), for which the “Percent Effect” value is given as 104.2%. The same measure for `CCCS(=O)(=O)N1CCC2(CC1)CN(CC1CCOC1)c1ccccc12.O=C(O)C(F)(F)F` (configuration not stated): 105.4%; for `Cc1cnn(CCC(=O)N2CCN(c3nc(C)cs3)CC2)c1`: -7.951%; for `COCCc1ncc(-c2c(C#N)c(N)nc3c2CCc2[nH]ccc2-3)cn1`: -13.87%. Then `COc1ccc(CN2CCC3(CC(=O)N(c4cccc(F)c4)C3)C2)cc1.O=C(O)C(F)(F)F` (configuration not stated), with 28.15%; and `Cc1c[nH]c(C2CCCN2C(=O)CCc2c(C)n[nH]c2C)n1` (configuration not stated), with 109.7%.

Turning to `CCNC(=O)N1CCC2(C1)c1ccccc1S(=O)(=O)N2CCOC` (configuration not stated), the “Percent Effect” value turned out to be 101.2%. As for `Cc1nc(C2CCCN2C(=O)COCCOc2ccccc2)no1` (configuration not stated), the “Percent Effect” value is -5.15%.

Turning to `Cc1cc(S(C)(=O)=O)c(C)c(S(=O)(=O)NCC2CCC2)c1`, the “Percent Effect” value stood at -2.164%. In the case of `CCOc1ccc(CNCc2cccnc2N(C)C)cc1`, the “Percent Effect” value is 80.05%. Regarding `O=C(O)C(F)(F)F.O=C(O)C(F)(F)F.O=C1COC2(COCCN(Cc3cccnc3)C2)CN1c1ccoc1` (configuration not stated), the “Percent Effect” value is reported as -8.923%. As to `FC(F)(F)COCCN1CCN(c2ccc3nncn3n2)CC1`, the “Percent Effect” value is -1.16%. As to `CC(=O)N(Cc1ncc(C)o1)C1CCN(CCc2cccs2)C1` (configuration not stated), the “Percent Effect” value is 95.79%. The same measure for `CCc1noc(C(C)N2CCN(Cc3noc(C4CC4)n3)CC2)n1` (configuration not stated): 3.435%; for `CN1CCOC(CNCc2cccc(OCC(F)(F)F)c2)C1` (configuration not stated): -1.081%; for `Cc1ccc(CN2CCCn3c(nc(CN4CCCC4)cc3=O)C2)s1.O=C(O)C(F)(F)F.O=C(O)C(F)(F)F`: -4.249%.

Take `COCc1nc(C(=O)N2CCCCC2Cn2cc(C)cn2)cs1` (configuration not stated): the “Percent Effect” value is reported as 2.393%.

As to `CSCCCN(CCN1CCOCC1)Cc1ccco1`, the “Percent Effect” value was 114.6%. The same measure for `Cc1ccc(S(=O)(=O)NCc2cccc(C(=O)N3CCCC3)c2)cc1F`: 110.6%; for `Cc1oc(-c2ccoc2)nc1CN1CCCCC1CCc1ccccc1` (configuration not stated): -13.12%. Regarding `CN1CC(Nc2nc3c(cnn3C(C)(C)C)c(=O)[nH]2)CCC1=O` (configuration not stated), the “Percent Effect” value is 10.78%. Turning to `CS(=O)(=O)NCCNC(=O)C1(c2ccc(F)cc2)CC1`, the “Percent Effect” value is listed as 10.89%. The same measure for `Cc1ccccc1CSc1nc(N)cc(N2CCC(CC(N)=O)CC2)n1`: 7.144%; for `CC(C)NC(=O)N1C[C@H](OCc2cccnc2)[C@H]2COC[C@H]21.O=C(O)C(F)(F)F`: 112.7%. Consider `Cc1cnn(-c2ccc(S(N)(=O)=O)cc2F)c1`, for which the “Percent Effect” value is recorded as -6.422%.

As for `CC(=O)NCc1ccc(-c2ccccc2C(=O)O)cn1`, the “Percent Effect” value was 125.9%.

Take `COc1cc2c(cc1CNCc1cccnc1OC)OC(C)C2` (configuration not stated): the “Percent Effect” value is given as 4.577%. In the case of `CCOc1ccc(C#N)cc1NCc1cc(C)on1`, the “Percent Effect” value was -2.452%. On to `CC(CNC(=O)N1CCSCC1)Cc1cccs1` (configuration not stated), for which the “Percent Effect” value stood at 19.49%. Take `Cc1nc(C)c(CN2CCC(N(C)Cc3nnc(C4CC4)o3)C2)s1` (configuration not stated): the “Percent Effect” value is recorded as 83.42%.

For the compound `COCc1noc(-c2ccc(N3CCCCC3COC)nc2)n1` (configuration not stated), the “Percent Effect” value was 2.136%. The same measure for `Cn1cnnc1C1CCCN(C(=O)NCCNc2ccccn2)C1` (configuration not stated): 14.43%; for `NCCn1nc(C2CCN(Cc3ccc(Cl)c(Cl)c3)C2)c2nccnc21` (configuration not stated): 1.426%. As to `CCN1CC(O)CN(C(=O)c2cccc(C(F)(F)F)c2)CC1=O` (configuration not stated), the “Percent Effect” value is 106.7%. The same measure for `CN(Cc1cccc2cnccc12)C(=O)CCc1n[nH]c2c1CCCC2`: 113.4%.

Take `CCc1nc(C)c(CN2CCOC(Cc3cccc4ccccc34)C2)[nH]1` (configuration not stated): the “Percent Effect” value was determined as 10.02%. For the compound `CS(=O)(=O)c1ccc(CN2CCCCC2c2cccc(F)c2)cc1` (configuration not stated), the “Percent Effect” value is 5.873%. As to `COCCN1CCCc2sc(C(=O)NCC3CCCO3)nc21` (configuration not stated), the “Percent Effect” value was determined as 104.4%.
